Results filed as inconclusive are left out. A number with no mark means an inactive call. Active and inactive are the calls of the source. The call rests on the fitted dose curve; in most records, active means well fitted cell-killing curve with a large enough effect; inconclusive means small, poorly fitted or top-dose-only effect, or effect the other way; inactive means no such curve, though single readings can be large or run the other way.
Experiment: Viability qHTS for spleen associated tyrosine kinase inhibitor (SYKi) naive MV4-11 cells (AID 1963823); further: nearly all actives have a fitted effect of over 40% in size
Conditions: MV4-11 AML viability, CellTiter-Glo luminescence, 72 h; series mostly up to 45 µM; viability (% of control): at the top concentration
In short: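 Read-out: CellTiter-Glo luminescence. Exposure: 72 hr, 37 C, 5% CO2, 95% humidity. Cells: MV4-11 without SYK inhibitor history, 500/well, qHTS format.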
Potency means the concentration at half of the fitted maximal effect.

SMILES	Potency	viability (% of control)
CCCCC1CCN(CCCC(=O)c2ccccc2C)CC1	16.4 µM (active)	–
CC(C)C(=O)OC[C@H]1O[C@@H](n2ccc(N)nc2=O)[C@](C)(F)[C@@H]1OC(=O)C(C)C	–	67.7%
COc1c(O)cc2c(c1O)C(=O)O[C@H](C)[C@H]2O	–	85.8%
O=C1C=CC2OC(c3ccccc3)C(O)C2O1 (stereo not drawn)	6.51 µM (active)	–
Cc1cc(CS(=O)(=O)c2ccccc2)cc(OCc2ccc(CN3CCC[C@@H]3CO)cc2)c1	16.6 µM (active)	–
CCC(CCO[C@@H]1O[C@H](CO[C@H]2OC[C@](O)(CO)[C@H]2O)[C@@H](O)[C@H](O)[C@H]1O)C(C)(C)O (stereo partly drawn)	–	75.2% [at 17.3 µM]
CC1(O)CC(O)C2(O)C=COC(O[C@@H]3O[C@H](CO)[C@@H](O)[C@H](O)[C@H]3O)C12 (stereo partly drawn)	–	81.8%
CC1=C(C(=O)O[C@@H]2O[C@H](COC3OCC(O)C(O)C3O)[C@@H](O)[C@H](O)[C@H]2O)C(C)(C)CCC1 (stereo partly drawn)	–	61.4% [at 17.3 µM]
C=CC(=O)Nc1ccc(CN2C(=O)N(c3cc(OC)cc(OC)c3)Cc3cnc(Nc4ccc(N5CCN(C)CC5)cc4)nc32)cc1	1.16 µM (active)	–
COc1cc(/C=C/CO)cc(OC)c1O[C@@H]1O[C@H](CO[C@@H]2O[C@H](CO)[C@@H](O)[C@H](O)[C@H]2O)[C@@H](O)[C@H](O)[C@H]1O	–	87.7% [at 17.3 µM]
O=C1NC(Cc2ccc(O)cc2)C(=O)N2CCCC12 (stereo not drawn)	–	59.9%
C=C1C(=O)O[C@@H]2/C=C(\CO)CC/C=C(\CO)[C@H](OC(C)=O)C(OC(=O)C(C)CC)C12 (stereo partly drawn)	5.02 µM (active)	–
O=C(O[C@@H]1O[C@H](CO)[C@@H](O)[C@H](O)[C@H]1O)c1c(O)cc(O)cc1/C=C/c1ccccc1	–	95.3% [at 17.3 µM]

Source: PubChem BioAssay (NCATS)
